Compounds with a hit are over-represented: about 3.6% of the library has one in this group of screens.
PHOSPHO1 inh: PubChem AID 1565; recombinant PHOSPHO1, absorbance phosphatase assay; inhibition, % at 13.3 µM; 1.1% of 290,000 active; in the data active = inhibition above about 60%
Target sequence (Q8TCT1 whole entry, looked up): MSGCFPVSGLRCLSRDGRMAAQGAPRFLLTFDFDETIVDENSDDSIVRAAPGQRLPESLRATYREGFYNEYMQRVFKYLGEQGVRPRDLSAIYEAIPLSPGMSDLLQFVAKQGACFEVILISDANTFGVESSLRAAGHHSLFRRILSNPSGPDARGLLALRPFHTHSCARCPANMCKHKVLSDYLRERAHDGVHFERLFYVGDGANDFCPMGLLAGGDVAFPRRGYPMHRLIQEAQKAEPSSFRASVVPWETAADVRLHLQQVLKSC
esBAF inh: Bmi1 luciferase reporter increase in mESCs, primary screen, esBAF inhibitor project, mouse ES cells, Bmi1 luciferase knock-in, single point; reporter increase, % at 12.5 µM; 2% of 350,000 active; AID 602393, 2012; 24 h; 100% = twice the neutral-well signal; in the data active = activation above about 40%; inconclusive = no clear call, values can overlap the other calls;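 also: 0% = median of the plate's neutral control wells and 100% = double that signal; a rise in the Bmi1 reporter signal indicates esBAF inhibition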
A3A deaminase: APOBEC3A ssDNA deaminase inhibitors, primary screen, selectivity assay for APOBEC3G inhibitor project, biochemical, FAM/TAMRA oligo cleavage fluorescence. DNA dC->dU-editing enzyme APOBEC-3A (Homo sapiens), P31941. recombinant A3A, FAM/TAMRA ssDNA deamination fluorescence. inhibition, % at 20 µM. 0.41% of 330,000 active;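 active = at least 40% inhibition at 20 µM here, with at most 30% in a related deaminase screen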;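 also: plate controls were A3A with DMSO for no effect and wells lacking A3A enzyme for full effect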
Target sequence (P31941 whole entry, looked up): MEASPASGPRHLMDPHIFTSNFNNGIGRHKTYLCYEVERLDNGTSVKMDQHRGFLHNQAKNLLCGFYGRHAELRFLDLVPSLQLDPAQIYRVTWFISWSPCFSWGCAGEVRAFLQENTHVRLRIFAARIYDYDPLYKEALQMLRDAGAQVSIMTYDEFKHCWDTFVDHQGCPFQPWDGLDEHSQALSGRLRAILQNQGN
MITF act: activators of MITF-driven TRPM1 promoter reporter, primary screen, cell-based, SK-MEL-5, luciferase, single point | 0.75% of 300,000 active | AID 588334, 2011 | SK-MEL-5 TRPM1-promoter luciferase, 24 h; % of positive control, neutral wells = 0 | activation, % at 12.5 µM;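 active = mean activation of at least 80% with every replicate also reaching 80%; inconclusive = mean reaches 80% but some replicate falls short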;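 also: 0% = neutral control wells and 100% = parthenolide positive control wells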
APOBEC3G inh: APOBEC3G DNA deaminase inhibitors, primary screen, biochemical, fluorescence, single-stranded DNA substrate, uHTS; inhibition, % at 20 µM; 0.28% of 330,000 active; recombinant A3G, ssDNA deamination FAM/TAMRA fluorescence;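 active = inhibition of at least 40% at 20 µM, with no more than 30% in the related APOBEC3A deaminase screen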;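 also: plate controls were DMSO wells with A3G for no effect and wells lacking A3G enzyme for full effect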
Wnt act: Wnt/beta-catenin pathway activators, primary screen, cell-based, plate reader, single point. activation, % at 9.35 µM. 1.2% of 300,000 active. AID 743398, 2014. Wnt/beta-catenin reporter cell assay, activator; in the data active = activation above about 30%, passing the limit was not always enough; inconclusive = no clear call, values can overlap the other calls;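 also: 0% = neutral control wells and 100% = positive control wells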
* hit, by the source's call; u = inconclusive; x = no result shown.

SMILES	PHOSPHO1 inh	esBAF inh	A3A deaminase	MITF act	APOBEC3G inh	Wnt act
O=C(CC(SCc1ccco1)c1ccc(O)cc1)c1cccs1 (stereo not drawn)	23	71*	4	67	2	x
COC(=O)c1ccc2nc(C)cc(Nc3ccc(N(C)C)cc3)c2c1	-9	0	-12	4	-15	1
Clc1ccc(OCCSCc2nc3ccccc3[nH]2)cc1	69*	3	-6	0	-12	x
O=C(Nc1cccc(-c2ccc(N3CCOCC3)nn2)c1)c1cccc(Cl)c1	x	71*	x	x	x	35*
COc1cc(/C=C2\C(=O)N(CCC#N)N=C2C)ccc1OCC(=O)Nc1ccccc1	-2	x	-2	5	-3	65*
COc1ccc(NC(=O)c2ccc3c(c2)n(C)c(=O)n3C)cc1	14	15	-2	-13	-6	0
Cc1ccc(O)c(NC(=O)c2cc(-c3ccccc3)on2)c1	24	76*	0	60	-2	-5
COc1ccc(-c2csc(N3CCOCC3)n2)cc1OC	14	58*	-5	71	-10	17
CO[C@@H]1CN(C)C(=O)c2cc(NC(=O)C3CCCCC3)ccc2OC[C@H](C)N(Cc2nccs2)C[C@H]1C	x	2	x	x	x	x
COc1ccc(NC(=O)O/N=C/c2ccc(Br)cc2)cc1	46	x	-4	12	-5	4
CCN(CC)S(=O)(=O)c1cccc(-c2nnc(SCC(=O)c3cc(C)n(C)c3C)o2)c1	80*	-21	-1	-16	-3	x
Cn1ccc2cc(NC(=O)Nc3cccnc3)ccc21	x	56*	1	71	-5	13
c1ccc2c(-n3cccn3)cccc2c1	3	71*	-3	37	-6	x
CC(=O)c1c(C)[nH]c(C(=O)Nc2nc(-c3ccccc3)c(C)s2)c1C	-9	x	3	111*	1	x
O=C(C[C@H]1C[C@H]2c3cc(NC(=O)C4CCC4)ccc3O[C@H]2[C@H](CO)O1)NCc1cccnc1	x	-2	x	x	x	x
COc1ccc(Nc2cc3n(c(=O)n2)CCc2cc(OC)c(OC)cc2-3)cc1	-2	11	-5	41	-11	0
CCCCOc1ccc(-c2ncc([N+](=O)[O-])cn2)cc1	16	83*	2	x	-7	40*
CO[C@@H]1CN(C)C(=O)c2ccc(NC(=O)C3CC3)cc2OC[C@H](C)N(C(=O)c2ccccc2F)C[C@@H]1C	x	31	x	x	x	x
O=C(Nc1ccc(N2CCOCC2)cc1)C1CCN(S(=O)(=O)c2ccc3c(c2)OCCO3)CC1	47	x	-1	-5	-12	0
CCCc1nc2oc3c(NCC(C)O)ncnc3c2c2c1CCCC2 (stereo not drawn)	8	x	1	x	1	38*
Nc1ccc(OCc2ccccc2)cc1	-2	17	-2	18	-4	-4
Fc1ccc(/C=N/n2c(-c3cccs3)n[nH]c2=S)cc1	71*	0	-3	x	32	x
CCOP(=O)(OCC)C(NC(=O)/C=C/c1ccc(OC)cc1)c1ccccc1 (stereo not drawn)	-30	x	-7	9	-18	34*
CCOc1ccc(NC(=S)NNc2ccnc3cc(Cl)ccc23)cc1	-70	x	-3	-26	-11	22
Cc1cc(NC(=O)c2cccc(Cl)c2)n[nH]1	x	47*	-5	66	-6	29
SMILES	PHOSPHO1 inh	esBAF inh	A3A deaminase	MITF act	APOBEC3G inh	Wnt act
COc1ccc(COc2cccnc2N)cc1	-6	31	-3	24	-5	5
C[C@@H]1CN([C@@H](C)CO)C(=O)c2cc(NS(=O)(=O)c3cccs3)ccc2O[C@@H](C)CCCCO[C@H]1CN(C)Cc1ccc2c(c1)OCO2	x	-5	x	x	x	x
COc1ccc(-c2noc(CCc3ccccc3)n2)cc1	-17	57*	-2	50	-6	5
C=CCn1c(SCC(=O)NC(N)=O)nnc1-c1cc2c(s1)CCC(CC)C2 (stereo not drawn)	-12	x	3	-7	-1	-3
CC(C)n1cnc2cc(NCc3nc4ccccc4n3C)ccc21	-10	x	0	12	0	14
Cn1c(NC(=O)c2ccc(F)cc2)c(-c2cccs2)c(=O)c2ccccc21	16	x	2	7	-2	-5
Cc1ccc(-c2cc(C(=O)NCc3ccco3)no2)cc1	22	27	0	98*	-3	23
Cc1ccnc(SCC(=O)N2CCc3ccccc32)n1	46	56*	-4	86*	-5	14
CCCNC(=O)[C@@H]1[C@@H](CO)[C@@H]2Cn3c(ccc(-c4cncnc4)c3=O)[C@@H]2N1C(=O)c1ccccc1F	x	-8	x	x	x	x
Cc1nc(N)sc1N=Nc1ccc(Br)cc1	32	75*	1	x	-2	x
CCCCc1c(O)c2ccccc2n(CCCC)c1=O	12	x	-3	0	-3	-3
Clc1nssc1=Nc1nncs1	x	0	-2	-10	71*	5
CSc1ncccc1C(=O)OCC(=O)c1ccc(C)s1	x	58*	1	10	-11	16
COc1ccc(NC(=O)Nc2ccc3c(c2)C(=O)N(C)C[C@@H](OC)[C@@H](C)CN[C@@H](C)CO3)cc1	x	3	x	x	x	x
Nc1nc(N)c(N=Nc2ccc(C(=O)O)cc2)c(N)n1	15	-7	3	-11	-2	1
CCC(C)NC(=O)COCc1cc(-c2ccc3c(c2)OCO3)on1 (stereo not drawn)	29	6	-5	-7	-10	0
COCCn1c(SCc2nc3ccccc3s2)nc2ccccc21	37	104*	-4	28	-2	u
COc1ccccc1Cc1c(-c2ccc(C)cc2)nc2ccc(Br)cn12	x	9	x	x	x	-2
COc1ccc(C(=O)Nc2ccc3c(c2)OC[C@@H](C)N(C(C)=O)C[C@H](C)[C@H](OC)CN(C)C3=O)cc1	x	-2	x	x	x	x
Cc1nn(-c2nc3ccccc3[nH]2)c(N)c1-c1ccc(Cl)cc1	-5	61*	-4	40	-6	15
Cc1ccc(C)c(OCc2nc(-c3cccnc3)no2)c1	11	16	-1	35	3	x
C[C@H](CO)N1C[C@H](C)[C@@H](CN(C)C(=O)Nc2ccc(F)cc2)Oc2ccc(NC(=O)C3CCCCC3)cc2CC1=O	x	-1	x	x	x	x
Cc1cc(C(=O)CSc2n[nH]c(N)n2)c(C)n1C1CC1	96*	6	-3	5	-5	x
CC1CCCC(C)N1C(=O)c1cc(-c2ccc3c(c2)OCO3)on1 (stereo not drawn)	-8	56*	-3	95*	-1	1
CC(C)NC(=O)N[C@H]1CC[C@@H](CCNS(=O)(=O)c2ccc(Cl)cc2)O[C@@H]1CO	x	1	x	x	x	x

Screens as filed in PubChem.
